Rows were chosen to be rich in hits. Some 18% of all compounds tested hit in one or more screens of this group.
GCN5L2 inh: blocks human GCN5L2 histone acetyltransferase; Q92830; GCN5L2 HAT assay, ThioGlo1 CoA-SH fluorescence; Potency, µM (titrated, usually from 58.9 µM), for the others: top-dose activity change, negative = inhibition, most hits filed as inhibitors; 390,000 tested, 0.21% active; AID 504327
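Enzyme at 20nM final was mixed with library compounds for 15 min at room temperature. Peptide H3(1-25) at 75uM, acetyl-CoA at 70uM and ThioGlo1 at 50uM were then added. Plates were read immediately and after 20 min (Ex340nm/Em540nm).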
VDR inhibitor: inhibitors of human vitamin D receptor. P11473. AID 504847. 400,000 tested, 0.93% active. VDR-SRC2-3 peptide fluorescence polarization, 2 h. Potency, µM, for the others: max response, negative = inhibition, hits mostly inhibitors
Target sequence (P11473 whole entry, looked up): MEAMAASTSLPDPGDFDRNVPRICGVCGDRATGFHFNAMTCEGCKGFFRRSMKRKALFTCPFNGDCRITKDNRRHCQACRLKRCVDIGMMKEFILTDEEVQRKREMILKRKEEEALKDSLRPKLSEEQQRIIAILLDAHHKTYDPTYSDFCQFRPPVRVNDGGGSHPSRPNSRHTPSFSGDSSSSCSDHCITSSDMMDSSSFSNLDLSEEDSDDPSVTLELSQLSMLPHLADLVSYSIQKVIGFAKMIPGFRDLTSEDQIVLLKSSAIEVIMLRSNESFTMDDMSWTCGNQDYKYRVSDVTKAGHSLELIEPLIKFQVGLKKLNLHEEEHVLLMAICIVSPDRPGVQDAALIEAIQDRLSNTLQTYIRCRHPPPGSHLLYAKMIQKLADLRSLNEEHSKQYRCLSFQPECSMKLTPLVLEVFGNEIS
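Fluorescence polarization assay measuring small-molecule disruption of VDR binding to the coregulator peptide SRC2-3. Compounds were pin-transferred (23 nl) into the reagent mix and incubated 2 h at room temperature before reading.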
DT40 TDP1 CPT: DT40-hTDP1 cell growth loss with CPT; chicken DT40 Tdp1-/-;hTDP1 cells + 20 nM CPT, ATP luminescence, 48 h; Potency, µM (top dose mostly 46.2 µM), for the others: top-dose activity change, negative = growth inhibition, hits mostly inhibitors; 420,000 tested, 12% active; also: nearly all actives have a fitted effect of over 55% in size
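Cell growth measured by CellTiter-Glo luminescence after a minimum 48 h, 37 C compound exposure with 20 nM CPT in Tdp1-knockout DT40 cells stably expressing hTDP1, seeded 400/well; qHTS titration format.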
TDP1 block: TDP1 (human) enzyme inhibition; Q9NUW8; recombinant TDP1, AlphaScreen DNA substrate cleavage; Potency, µM (highest dose often 130 µM), for inactives: top-dose activity change, negative = inhibition, hits mostly inhibitors; 350,000 tested, 0.28% active; AID 485290; also: nearly all actives have a fitted effect of over 40% in size
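Here, a 5' biotin and 3' phosphotyrosine-FITC DNA oligonucleotide reports Tdp1 activity: intact substrate bridges AlphaScreen beads, while cleavage leaves a 3' phosphate and drops signal. All incubations at room temperature.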
PLK1 PBD block: PLK1 (human) polo-box domain binding inhibition. Potency, µM, for inactives: max response, negative = inhibition, hits mostly inhibitors. P53350. Plk1 PBD binding of FITC phosphopeptide, fluorescence polarization. 360,000 tested, 2.8% active; also: series mostly up to about 57 µM; nearly all actives have a fitted effect of over 65% in size
TDP1 cell noCPT: qHTS for Inhibitors of human tyrosyl-DNA phosphodiesterase 1 (TDP1): qHTS in cells in absence of CPT; DT40 Tdp1-/- hTDP1 cells, no CPT, ATP luminescence, 48 h; Potency, µM (series often up to 46.2 µM), inactives show at the highest dose activity change, negative = growth inhibition, hits mostly inhibitors; 420,000 tested, 15% active; AID 686978, 2013; also: nearly all actives have a fitted effect of over 55% in size
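Seeded 400 DT40-hTDP1 cells/well (vehicle DMSO, no 20 nM CPT); pinned compounds; ≥48 hr at 37 °C; CellTiter-Glo luminescence as viability measure.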
* marks the source's active call; other numbers are inactive results; [ ] = another dose, or the depositor's remark. Calls follow the shape of the dose curve; as a rule, active = well fitted curve in the direction sought with a large enough effect; inconclusive = small, poorly fitted or top-dose-only effect, or another doubt; inactive = no such curve, though single readings can be large; an effect the other way counts as inactive or inconclusive. % is scaled to controls: 0 for no effect and ±100 for the full control effect; potency is read from the fitted curve at half-maximal effect.

Screening CCOC(=O)c1c(C)[nH]c(C(=O)OCC(=O)NCCc2ccc(OCC)c(OCC)c2)c1C returned GCN5L2 inh -4%, VDR inhibitor 7%, DT40 TDP1 CPT 6.5µM*, PLK1 PBD block -5% and TDP1 cell noCPT 5.2µM*.
Screening O=C(NCCCN1CCOCC1)c1[nH]c(C(F)(F)F)nc1-c1ccccc1 returned DT40 TDP1 CPT -5%, PLK1 PBD block 1% and TDP1 cell noCPT 5%.
`CCN(CC)C(=O)c1sc(NC(=O)c2ccc(OC)c([N+](=O)[O-])c2)c(C#N)c1C` gave GCN5L2 inh 57% and TDP1 block -1%.
For CCOC(=O)c1[nH]c(C)c(CCC(=O)Nc2ccccc2OCC)c1C the results were GCN5L2 inh -12%, VDR inhibitor -2%, DT40 TDP1 CPT inconclusive, TDP1 block 5% and TDP1 cell noCPT 16µM*.
Cc1ccc(C(C)C)c(OCC(=O)NCC2(N(C)C)CCCCC2)c1 was read as GCN5L2 inh -5%, VDR inhibitor 1% and TDP1 block 1%.
Screening O=C(CCC1CCCN(C(=O)c2ccc3[nH]ccc3c2)C1)N1CCN(c2ccccn2)CC1 (stereo unspecified) returned GCN5L2 inh 17%, VDR inhibitor -1%, DT40 TDP1 CPT 23µM*, TDP1 block 5%, PLK1 PBD block -15% and TDP1 cell noCPT 21µM*.
For O=C(Cn1nnc(-c2cc(Cl)ccc2-n2cnnn2)n1)N1CCCc2ccccc21 the results were GCN5L2 inh -9%, VDR inhibitor 2%, DT40 TDP1 CPT inconclusive, TDP1 block 5%, PLK1 PBD block 4% and TDP1 cell noCPT 21µM*.
`O=[N+]([O-])c1ccc(Oc2ccc(C(F)(F)F)cn2)cc1` gave GCN5L2 inh 4%, VDR inhibitor -18%, DT40 TDP1 CPT 5%, TDP1 block 5%, PLK1 PBD block -3% and TDP1 cell noCPT 4%.
For O=C(NC(=S)Nc1ccc(NC(=O)c2ccccc2)cc1)c1ccc(F)cc1 the results were GCN5L2 inh -5%, VDR inhibitor 12%, DT40 TDP1 CPT 7%, TDP1 block 2%, PLK1 PBD block -16% and TDP1 cell noCPT 1%.
For CN(C)C(=O)COc1ccc(C(=O)/C=C/c2cccnc2)cc1 the results were GCN5L2 inh -2%, VDR inhibitor -15%, DT40 TDP1 CPT 16µM*, TDP1 block 5%[0.0935 µM], PLK1 PBD block -12% and TDP1 cell noCPT 13µM*.
COc1ccc(Cl)cc1NC(=O)CSc1cn(CC(=O)N2CCCCC2)c2ccccc12 was read as GCN5L2 inh -4%, VDR inhibitor -12%, DT40 TDP1 CPT 21µM*, TDP1 block 0% and TDP1 cell noCPT 21µM*.
Screening COc1ccc(CCNC(=O)Nc2nc(C(N)COCc3ccccc3)cs2)cc1OC (stereo unspecified) returned DT40 TDP1 CPT inconclusive, PLK1 PBD block -2% and TDP1 cell noCPT inconclusive.
Screening CCc1cc(=O)oc2c(C)c(OS(C)(=O)=O)ccc12 returned VDR inhibitor 9%, DT40 TDP1 CPT -10%, PLK1 PBD block -6% and TDP1 cell noCPT -26%.
O=C(CCS(=O)(=O)c1ccccc1)Nc1nc(-c2cccs2)cs1 was read as GCN5L2 inh -6%, VDR inhibitor -11%, DT40 TDP1 CPT inconclusive, TDP1 block 3%, PLK1 PBD block -8% and TDP1 cell noCPT 21µM*.
Screening CCOc1ccccc1N1C(=O)c2ccc(S(=O)(=O)c3ccc(C(=O)O)cc3)cc2C1=O returned GCN5L2 inh -2%, VDR inhibitor 17%, DT40 TDP1 CPT 1%, TDP1 block 12%, PLK1 PBD block -3% and TDP1 cell noCPT 1%.
CC(=O)c1c(NCCc2ccccc2)nc(=S)n(-c2ccccc2)c1C was read as GCN5L2 inh -8%, VDR inhibitor -28%, DT40 TDP1 CPT 21µM*, TDP1 block 1%, PLK1 PBD block -18% and TDP1 cell noCPT 18µM*.
Screening COc1ccc(CNC(=O)Nc2ccc3c(c2)c(=O)n(C)n3Cc2cccc(C(F)(F)F)c2)cc1 returned DT40 TDP1 CPT inconclusive, PLK1 PBD block 4% and TDP1 cell noCPT 23µM*.
For COc1ccc(C(=O)Nc2ccc(S(=O)(=O)N3CCCCC3C)cc2)c(OC)c1OC (stereo unspecified) the results were GCN5L2 inh -9%, VDR inhibitor 0%, DT40 TDP1 CPT 18µM*, TDP1 block 8%, PLK1 PBD block -9% and TDP1 cell noCPT 16µM*.
Screening Cn1c(SCC(=O)NNC(=O)Cc2ccccc2)nnc1-c1ccc(Cl)cc1 returned GCN5L2 inh -1%, VDR inhibitor -10%, DT40 TDP1 CPT -11%, TDP1 block 0%, PLK1 PBD block -13% and TDP1 cell noCPT -7%.
Screening Oc1cccc2ccc(/C=C/c3ccccc3Br)nc12 returned GCN5L2 inh -2%, VDR inhibitor 4%, DT40 TDP1 CPT 6.5µM*, PLK1 PBD block -2% and TDP1 cell noCPT 5.8µM*.
Nc1ccc2ccccc2c1C(=O)c1ccccc1 was read as VDR inhibitor -7%, DT40 TDP1 CPT -6%, PLK1 PBD block -8% and TDP1 cell noCPT inconclusive.
Screening O=C(CSc1cn(CC(=O)N2CCCCC2)c2ccccc12)Nc1ccccc1 returned GCN5L2 inh 0%, VDR inhibitor -3%, DT40 TDP1 CPT -3%, TDP1 block -2% and TDP1 cell noCPT inconclusive.
`Cc1ccc(C(=O)NC(=S)Nc2cccc3nsnc23)cc1` gave GCN5L2 inh -10%, VDR inhibitor -16%, DT40 TDP1 CPT -15%, TDP1 block -4%, PLK1 PBD block -29% and TDP1 cell noCPT -19%.
For CC(C)(C)OC(=O)N1CCC(c2c(C(=O)N3CCN(c4ccccn4)CC3)cnn2-c2cccc(F)c2)CC1 the results were GCN5L2 inh -10%, VDR inhibitor 10%, DT40 TDP1 CPT 18µM*, TDP1 block 3% and TDP1 cell noCPT 16µM*.
Screening Cc1cc(C)c2cc(C#N)c(NCCNC(=O)c3ccccn3)nc2c1 returned DT40 TDP1 CPT 4%, PLK1 PBD block -5% and TDP1 cell noCPT -9%.
Screening COc1ccccc1-n1cc(-c2ccccc2)[nH]c1=S returned GCN5L2 inh -18%, VDR inhibitor 5%, DT40 TDP1 CPT -26%, PLK1 PBD block inconclusive and TDP1 cell noCPT inconclusive.
